Data as given in PubChem BioAssay.
Activity calls are given as the source filed them.

Key:
[1] = small molecules captured by biotinylated probe aFSTL3 – biochemical, small-molecule microarray, fluorescence 635/667, stem cell growth factor project, primary screen (AID 1064); conditions: higher = more signal;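 note: measures binding of the biotinylated anti-FSTL3 antibody to printed compounds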
[2] = binders from COS7 lysate, DM2A8 probe, primary screen, torsin A project, cell lysate, small-molecule microarray, fluorescence 635/667 (AID 1065); conditions: higher = more signal, COS7 lysate expressing mutant human TOR1A
[3] = small molecules captured by biotinylated probe aFGF2 – biochemical, small-molecule microarray, fluorescence 635/667, stem cell growth factor project, primary screen (AID 1067); conditions: higher = more signal;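 note: measures binding of biotinylated aFGF2 protein to printed compounds on slides; z-score merges feature fluorescence and signal-to-noise across triplicate slides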
[4] = small molecules captured by biotinylated probe aFGF10 – biochemical, small-molecule microarray, fluorescence 635/667, stem cell growth factor project, primary screen (AID 1071); conditions: higher = more signal;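 note: score merges 667 nm spot intensity and signal to noise from triplicate slides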
[5] = target: Neurogenic locus notch homolog protein 2 (Homo sapiens) (UniProt Q04721); assay: small molecules binding Notch2 protein – biochemical, small-molecule microarray, 635 nm fluorescence, stem cell growth factors, primary screen (AID 1073); conditions: higher = more signal
Chain of Neurogenic locus notch homolog protein 2 (Homo sapiens) (Q04721 whole entry, looked up, canonical isoform): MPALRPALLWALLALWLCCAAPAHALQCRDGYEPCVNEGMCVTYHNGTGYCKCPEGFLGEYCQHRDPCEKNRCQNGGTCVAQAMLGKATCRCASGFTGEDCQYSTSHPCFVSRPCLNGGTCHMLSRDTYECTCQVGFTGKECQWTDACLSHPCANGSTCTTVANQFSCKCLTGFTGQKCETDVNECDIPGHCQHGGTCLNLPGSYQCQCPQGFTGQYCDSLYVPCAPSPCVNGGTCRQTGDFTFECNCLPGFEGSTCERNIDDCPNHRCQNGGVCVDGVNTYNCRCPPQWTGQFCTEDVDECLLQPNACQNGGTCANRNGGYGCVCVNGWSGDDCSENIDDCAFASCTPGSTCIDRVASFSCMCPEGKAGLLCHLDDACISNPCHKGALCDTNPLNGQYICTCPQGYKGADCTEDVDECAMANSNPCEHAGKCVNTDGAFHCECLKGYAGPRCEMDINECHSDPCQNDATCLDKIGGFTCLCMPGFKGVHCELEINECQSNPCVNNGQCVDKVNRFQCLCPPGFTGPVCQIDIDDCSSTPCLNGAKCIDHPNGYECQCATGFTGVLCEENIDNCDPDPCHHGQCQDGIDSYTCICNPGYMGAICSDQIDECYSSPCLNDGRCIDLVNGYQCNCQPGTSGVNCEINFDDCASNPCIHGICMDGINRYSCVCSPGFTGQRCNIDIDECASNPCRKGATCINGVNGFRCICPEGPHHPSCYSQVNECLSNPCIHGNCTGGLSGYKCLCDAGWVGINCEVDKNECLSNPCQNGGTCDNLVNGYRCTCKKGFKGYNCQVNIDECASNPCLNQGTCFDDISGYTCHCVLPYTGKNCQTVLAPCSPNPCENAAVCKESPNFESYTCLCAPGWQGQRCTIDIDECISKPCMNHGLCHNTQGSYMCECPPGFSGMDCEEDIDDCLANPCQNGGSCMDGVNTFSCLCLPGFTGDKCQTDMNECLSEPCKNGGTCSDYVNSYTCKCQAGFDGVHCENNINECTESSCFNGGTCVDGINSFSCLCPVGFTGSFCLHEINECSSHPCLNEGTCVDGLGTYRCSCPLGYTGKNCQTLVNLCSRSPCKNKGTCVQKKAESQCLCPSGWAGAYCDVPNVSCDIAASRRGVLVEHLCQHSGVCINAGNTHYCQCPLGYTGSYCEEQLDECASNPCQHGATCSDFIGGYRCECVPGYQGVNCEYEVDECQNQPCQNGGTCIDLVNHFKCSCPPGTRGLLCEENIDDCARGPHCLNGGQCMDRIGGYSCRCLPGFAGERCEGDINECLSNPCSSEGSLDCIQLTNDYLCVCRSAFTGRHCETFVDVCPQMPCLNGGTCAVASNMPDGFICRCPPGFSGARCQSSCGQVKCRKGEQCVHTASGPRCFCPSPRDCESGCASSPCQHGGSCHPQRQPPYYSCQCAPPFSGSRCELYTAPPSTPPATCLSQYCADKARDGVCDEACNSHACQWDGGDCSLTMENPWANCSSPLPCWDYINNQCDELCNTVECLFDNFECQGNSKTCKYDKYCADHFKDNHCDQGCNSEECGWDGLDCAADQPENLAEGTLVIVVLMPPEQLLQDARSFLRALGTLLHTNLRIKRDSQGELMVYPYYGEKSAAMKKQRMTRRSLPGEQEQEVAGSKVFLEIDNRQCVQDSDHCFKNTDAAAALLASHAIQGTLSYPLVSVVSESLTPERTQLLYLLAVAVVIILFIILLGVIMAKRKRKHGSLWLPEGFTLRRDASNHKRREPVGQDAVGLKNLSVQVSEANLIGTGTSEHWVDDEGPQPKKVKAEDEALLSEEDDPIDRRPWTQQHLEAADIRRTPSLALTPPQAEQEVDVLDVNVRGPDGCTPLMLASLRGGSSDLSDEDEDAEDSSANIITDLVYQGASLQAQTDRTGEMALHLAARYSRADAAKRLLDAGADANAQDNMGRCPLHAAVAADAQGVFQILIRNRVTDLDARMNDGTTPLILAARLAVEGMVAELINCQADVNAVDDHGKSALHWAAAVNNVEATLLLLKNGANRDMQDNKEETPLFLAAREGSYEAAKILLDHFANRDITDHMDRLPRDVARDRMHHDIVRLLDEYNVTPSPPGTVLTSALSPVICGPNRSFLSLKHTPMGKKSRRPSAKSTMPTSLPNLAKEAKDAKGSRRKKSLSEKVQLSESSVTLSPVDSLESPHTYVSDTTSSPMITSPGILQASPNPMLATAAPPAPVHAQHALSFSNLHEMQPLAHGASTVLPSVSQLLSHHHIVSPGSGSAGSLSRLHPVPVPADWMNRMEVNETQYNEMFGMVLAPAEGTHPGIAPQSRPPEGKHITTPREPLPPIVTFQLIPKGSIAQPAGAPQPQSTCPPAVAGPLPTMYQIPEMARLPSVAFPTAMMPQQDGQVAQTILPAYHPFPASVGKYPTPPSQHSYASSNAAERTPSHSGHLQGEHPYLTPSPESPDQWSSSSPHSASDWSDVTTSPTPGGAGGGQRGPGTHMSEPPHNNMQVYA

[6] = target: Pro-neuregulin-1, membrane-bound isoform (Homo sapiens) (UniProt Q02297); assay: small molecules binding neuregulin-1 protein – biochemical, small-molecule microarray, fluorescence 635/667, psychiatric disease protein project, primary screen (AID 1075); conditions: NRG1 binding, 635 nm fluorescence, higher = more signal;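 note: score combines 667 nm spot fluorescence with signal to noise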
Chain of Pro-neuregulin-1, membrane-bound isoform (Homo sapiens) (Q02297 whole entry, looked up, the tested form may be a part, canonical isoform): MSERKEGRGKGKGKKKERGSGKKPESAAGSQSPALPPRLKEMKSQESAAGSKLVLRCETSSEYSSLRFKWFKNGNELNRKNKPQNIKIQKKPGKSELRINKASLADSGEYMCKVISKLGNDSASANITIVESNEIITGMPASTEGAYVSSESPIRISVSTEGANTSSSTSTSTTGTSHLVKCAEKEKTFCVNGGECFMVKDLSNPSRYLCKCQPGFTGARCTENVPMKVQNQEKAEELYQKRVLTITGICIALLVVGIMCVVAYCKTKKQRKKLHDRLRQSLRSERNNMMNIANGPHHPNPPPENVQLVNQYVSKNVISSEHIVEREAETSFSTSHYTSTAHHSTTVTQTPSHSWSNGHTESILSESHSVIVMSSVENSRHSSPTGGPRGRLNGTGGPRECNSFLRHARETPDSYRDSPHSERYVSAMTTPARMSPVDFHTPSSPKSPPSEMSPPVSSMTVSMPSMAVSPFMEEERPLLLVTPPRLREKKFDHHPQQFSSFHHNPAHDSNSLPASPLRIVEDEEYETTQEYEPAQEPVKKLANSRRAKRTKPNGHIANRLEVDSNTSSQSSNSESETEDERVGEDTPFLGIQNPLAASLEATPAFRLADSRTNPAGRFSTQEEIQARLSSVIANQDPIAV

[7] = system: Neuregulin-1 EGF-like domain; assay: small molecules binding NRG1 EGF domain – biochemical, small-molecule microarray, 635 nm fluorescence, primary screen (AID 1081); conditions: higher = more signal;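 note: binding of the protein to compounds printed on small-molecule microarray slides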
[8] = FRG1 expression reporter modulators in myotubes – cell-based, C2C12 myotubes, firefly/Renilla luciferase, luminescence, FRG1 inhibition for FSHD, primary screen (AID 1084); conditions: FRG1 promoter luciferase, higher = more signal, called active from +8 up or from −8 down
[9] = small molecules captured by biotinylated probe aFST – biochemical, small-molecule microarray, fluorescence 635/667, stem cell growth factor project, primary screen (AID 1086); conditions: higher = more signal;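 note: score merges 667 nm fluorescence with signal-to-noise of each printed compound spot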
[10] = binders of probe aHhip on microarray, primary screen, stem cell growth factor project, biochemical, small-molecule microarray, fluorescence 635/667 (AID 1087); conditions: higher = more signal;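 note: score merges spot fluorescence at 667nm with spot signal to noise ratio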

Compound	composite z-score [1]	composite z-score [2]	composite z-score [3]	composite z-score [4]	composite z-score [5]	composite z-score [6]	composite z-score [7]	z-score [8]	composite z-score [9]	composite z-score [10]
COCCOC(=O)N1C(=O)[C@@]2(c3cc(C#Cc4ccc(OC)cc4)ccc31)[C@H](c1ccc(OCCO)cc1)N1[C@H](c3ccccc3)[C@H](c3ccccc3)OC(=O)[C@H]1[C@@H]2C(=O)N1CCCCCCC1	2.51	0.351	0.684	0.315	0.753	1.52	1.01	-0.531 (inactive)	2.75	2.59
C=CCC(OC(C)=O)[C@@H]1[C@@H](N(Cc2cccc3ccccc23)C(=O)c2ccc(-c3ccccc3)cc2)c2cc(OCCCO)ccc2N1C(=O)c1ccc2ccccc2n1 (stereo not given in full)	-0.093	0.116	-0.0158	0.0632	0.285	0.298	0.037	-0.612 (inactive)	0.386	0.28
C=CCC(OC(C)=O)[C@@H]1[C@@H](N(Cc2cc3ccccc3o2)C(=O)Cc2ccc(OC)cc2)c2cc(OCCCO)ccc2N1C(=O)Cc1ccc(OC)cc1 (stereo not given in full)	-0.186	0.0357	-0.0459	0.0855	-0.144	-0.0625	0.0781	-1.19 (inactive)	-0.0586	0.0623
COC(=O)[C@]1(CO)N=C(c2ccc(OCCCO)cc2)O[C@@H]1c1ccccc1CN=[N+]=[N-]	-0.0858	-0.132	-0.155	-0.546	-0.663	-0.12	1.16	1.7 (inactive)	-0.144	-0.286
O=C(NCCO)C1=C[C@H](Oc2ccccc2I)[C@@H](O)[C@H](NCc2ccc(F)cc2)C1	0.175	0.917	-0.145	1.38	-0.627	-0.835	-1.68	-0.766 (inactive)	-0.459	0.0722
O=C1N(CCS(=O)(=O)c2ccccc2)c2ccccc2[C@@H]2OC(c3ccc(OCCCO)cc3)=N[C@]12CCS(=O)(=O)c1ccccc1	0.359	0.145	0.0069	0.291	1.44	0.195	1.28	-3.3 (inactive)	0.855	0.0053
CC(c1ccccc1)C(O)C1C=CC2C(=O)N(c3ccccc3)C(=O)C2N1Nc1ccc(C#N)cc1 (stereo not given)	-0.177	0.358	0.255	0.752	1.59	1.91	1.34	-0.948 (inactive)	1.42	0.0139
CC(C)C[C@H]1NC(=O)[C@@]23C(=O)N[C@@H](Cc4ccccc4)C2[C@H](C)[C@@]2(C)O[C@H]2C3/C=C/C/C=C\CNC(=O)[C@@H]2CCCN2C1=O (stereo not given in full)	-0.504	-0.39	-0.078	0.774	0.303	0.912	0.665	0.31 (inactive)	0.52	-0.0645
COCCOC(=O)N1C(=O)[C@@]2(c3cc(C#Cc4ccc(OC)cc4)ccc31)[C@H](C(=O)N1CCCCCCC1)[C@H]1C(=O)O[C@H](c3ccccc3)[C@H](c3ccccc3)N1[C@@H]2c1ccccc1OCCO	3.15	0.486	0.685	0.265	1.13	1.29	1.12	-0.575 (inactive)	3.04	2.21
CN(C)CCCC[C@@H]1NC(=O)[C@H]2C[C@@H](C(=O)NCc3ccc(F)cc3)[C@@H](c3ccc(O)cc3)N2C1=O	0.0653	0.412	-0.0904	0.268	0.201	0.865	1.25	1.07 (inactive)	-0.0224	0.028
CC(C)(C)OC(=O)CC[C@]1(C(N)=O)N=C(c2ccc(OCCCO)cc2)O[C@H]1c1ccccc1CN=[N+]=[N-]	0.68	1.13	0.191	0.873	1.53	2.66	1.47	5.29 (inactive)	0.441	0.0722
C=CCNC(=O)[C@H]1[C@@H]2C(=O)O[C@@H](c3ccccc3)[C@@H](c3ccccc3)N2[C@@H](c2ccccc2OCCO)[C@]12C(=O)N(C(=O)OCCOC)c1ccccc12	0.041	0.3	-0.0226	0.832	0.716	1.54	1.13	-2.27 (inactive)	0.186	0.0623
CCCC=C(CCC)[C@@H](NC(=O)c1ccccc1)c1ccc(C(=O)OC)cc1	0.0872	0.78	0.502	0.752	0.541	-0.0843	1.19	3.19 (inactive)	1.01	1.09
